These results are taken from PubChem BioAssay (Tox21).

A short description of assay [1]: qHTS RealTime-Glo MT Cell Viability Assay in HEK293 cells - 0 hour (AID 1224880). Further: top concentration of the series differs between compounds; nearly all actives have a fitted effect of over 45% in size. Put shortly:
(§1)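 Nonlytic bioluminescent viability monitoring. HEK293 at 600 cells/well with reagent; 5 h settle; compound transfer by pintool; plates held at 37 C and read at set time points.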

A short description of assay [2]: A CellTox Green Cytotoxicity Assay to monitor cytotoxicity in HEK293 cells - 32 hour (AID 1224881). Further: nearly all actives have a fitted effect of over 40% in size. Put shortly:
(§2)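 Cytotoxicity was tracked continuously in HEK293 cells by a DNA-binding dye excluded from viable cells. Compounds were transferred in DMSO 5 h after seeding; fluorescence was recorded at intervals up to 40 h.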

A short description of assay [3]: A CellTox Green Cytotoxicity Assay to monitor cytotoxicity in HepG2 cells - 0 hour (AID 1224882). Further: nearly all actives have a fitted effect of over 35% in size. In short, it runs like this: (§3)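 Real-time, homogeneous cytotoxicity readout: dead-cell DNA staining by CellTox Green in HepG2 monolayers, fluorescence measured at timed intervals up to 40 h of continuous compound exposure.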
A short description of assay [4]: A CellTox Green Cytotoxicity Assay to monitor cytotoxicity in HepG2 cells - 32 hour (AID 1224883). Further: nearly all actives have a fitted effect of over 50% in size. Put shortly: as §3
A short description of assay [5]: A CellTox Green Cytotoxicity Assay to monitor cytotoxicity in HEK293 cells - 8 hour (AID 1224884). Further: nearly all actives have a fitted effect of over 35% in size. In short, it runs like this:
as §2

Assay [6] in a line: qHTS RealTime-Glo MT Cell Viability Assay in HepG2 cells - 16 hour (AID 1224885). Further: nearly all actives have a fitted effect of over 50% in size. In short, it runs like this: (§4)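 Viability was tracked continuously by NanoLuc luminescence from prosubstrate reduced by living HepG2 cells, at successive time points over 40 h of compound exposure. Cells with reagent were preincubated 5 h at 37 °C before compound addition.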
A general note: Quantitative high-throughput screening tests each substance at several concentrations.

Assay [7] in a line: qHTS RealTime-Glo MT Cell Viability Assay in HEK293 cells - 24 hour (AID 1224886). Further: top concentration of the series differs between compounds; nearly all actives have a fitted effect of over 50% in size. Put shortly:
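Viability tracked continuously by luminescence as live cells reduce a prosubstrate for NanoLuc; HEK293 cells preincubated 5 h, compound-treated at 37 C, and read at 0, 8, 16, 24, 32 and 40 h.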

Assay [8] can be described thus: qHTS RealTime-Glo MT Cell Viability Assay in HEK293 cells - 8 hour (AID 1224887). Further: top concentration of the series differs between compounds; nearly all actives have a fitted effect of over 50% in size. Put shortly: as §1
The nature of assay [9]: A CellTox Green Cytotoxicity Assay to monitor cytotoxicity in HEK293 cells - 16 hour (AID 1224888). Further: nearly all actives have a fitted effect of over 35% in size. In short, it runs like this:
as §2

The nature of assay [10]: qHTS RealTime-Glo MT Cell Viability Assay in HepG2 cells - 0 hour (AID 1224889). Further: nearly all actives have a fitted effect of over 50% in size. In short, it runs like this:
as §4

Assay [11] is described as follows: A CellTox Green Cytotoxicity Assay to monitor cytotoxicity in HepG2 cells - 8 hour (AID 1224890). Further: nearly all actives have a fitted effect of over 45% in size. Put shortly:
as §3

A short description of assay [12]: qHTS assay to identify small molecule antagonists of the estrogen receptor alpha (ER-alpha) signaling pathway using the BG1 cell line in the presence of 0.1 nM 17-beta-estradiol - cell viability counter screen (AID 1259241). Further: nearly all actives have a fitted effect of over 40% in size. In short, it runs like this:
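The cell line endogenously expresses full-length ER-alpha and carries four EREs driving luciferase. Cells are cultured 5 days hormone-free, treated 22 hr with compounds and 0.1 nM estradiol, then viability is read by fluorescence.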

The nature of assay [13]: qHTS assay to identify small molecule antagonists of the androgen receptor (AR) signaling pathway using the MDA cell line in the presence of 0.5 nM R1881 - cell viability counter screen (AID 1259242). Further: nearly all actives have a fitted effect of over 45% in size. Put shortly:
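Cytotoxicity toward MDA-kb2 cells is measured by CellTiter-Fluor live-cell protease fluorescence after 16 hr compound exposure at 37C in the presence of 0.5 nM R1881 stimulator.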

A short description of assay [14]: qHTS assay to identify small molecule HDAC inhibitors (AID 1259364). Further: nearly all actives have a fitted effect of over 45% in size. Further: potency means the concentration at half of the fitted maximal effect. In short, it runs like this:
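Homogeneous cell-based luminescent assay of endogenous class I/II HDAC activity; HCT-116 cells, 2 h compound exposure, 30 min HDAC-Glo development at RT.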

Assay [15] in a line: qHTS assay to identify small molecule HDAC inhibitors - cell viability counter screen (AID 1259365). Put shortly:
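Viability readout: CellTiter-Glo luminescence. Wild-type HCT-116 cells, 2hr compound treatment following overnight attachment at 37 C.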

A short description of assay [16]: qHTS assay to identify small molecule agonists of the sonic hedgehog signaling (Shh) pathway - cell viability counter screen (AID 1259366). Further: nearly all actives have a fitted effect of over 50% in size. In short, it runs like this:
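Viability measured fluorometrically (CellTiter-Fluor, 1hr, 37C) in 3T3 Gli1-Luc reporter cells after 23hr compound exposure within a 24hr incubation at 37C/5% CO2.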

The nature of assay [17]: qHTS assay to identify small molecule antagonists of the sonic hedgehog signaling (Shh) pathway - cell viability counter screen (AID 1259367). Further: nearly all actives have a fitted effect of over 55% in size. In short, it runs like this: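 After a 4 hr settling period, 3T3 Gli1-Luc cells were treated with DMSO-dissolved chemicals and conditioned medium, kept 24 hr at 37C in 5% CO2, and assayed for viability by CellTiter-Fluor fluorescence following 1 hr reagent incubation.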

Assay [18] can be described thus: qHTS assay to identify small molecule phospholipidosis (PLD) inducers (AID 1259344; active means well fitted curve in the direction sought with a large enough effect; an effect the other way counts as inactive or inconclusive). In short, it runs like this: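 HepG2 cells grown on collagen I take up LipidTOX Red while exposed to compound for 24 h; after fixation they are imaged at 20x and pit metrics are extracted.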
Assay [19] deals with Estrogen receptor (Homo sapiens) (UniProt P03372). Nature of the assay: qHTS assay to identify small molecule antagonists of the estrogen receptor alpha (ER-alpha) signaling pathway using the BG1 cell line in the presence of 0.1 nM 17-beta-estradiol (AID 1259244). Further: nearly all actives have a fitted effect of over 50% in size. Put shortly: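 After 5 days in hormone-depleted medium (charcoal-stripped serum, no phenol red), VM7Luc4E2 cells were seeded, incubated 24 h, then co-treated with compound and 0.1 nM (final) estradiol for 22 h before luminescence detection.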
Chain of Estrogen receptor (Homo sapiens) (P03372 whole entry, looked up): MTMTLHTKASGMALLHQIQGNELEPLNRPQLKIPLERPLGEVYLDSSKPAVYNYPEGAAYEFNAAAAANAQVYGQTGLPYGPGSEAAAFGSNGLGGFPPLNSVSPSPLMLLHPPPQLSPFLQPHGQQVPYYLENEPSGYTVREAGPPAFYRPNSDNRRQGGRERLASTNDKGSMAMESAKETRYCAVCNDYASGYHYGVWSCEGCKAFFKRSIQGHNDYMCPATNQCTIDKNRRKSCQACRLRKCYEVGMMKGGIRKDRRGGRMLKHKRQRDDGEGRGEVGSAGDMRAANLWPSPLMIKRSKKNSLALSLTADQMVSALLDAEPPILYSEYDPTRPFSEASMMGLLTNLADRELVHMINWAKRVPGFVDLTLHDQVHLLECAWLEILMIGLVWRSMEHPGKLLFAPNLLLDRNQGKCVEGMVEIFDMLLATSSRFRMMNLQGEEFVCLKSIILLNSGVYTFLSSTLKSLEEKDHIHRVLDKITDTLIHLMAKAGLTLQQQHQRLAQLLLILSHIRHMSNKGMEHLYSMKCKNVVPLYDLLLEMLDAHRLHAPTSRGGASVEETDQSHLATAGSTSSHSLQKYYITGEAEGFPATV

Unmarked numbers belong to inactive results. Records with an inconclusive call do not appear. The source made the active and inactive calls. Unless noted, the call rests on the fitted dose curve; in most records, active means well fitted curve in the direction sought with a large enough effect in the repeat runs; inconclusive means weak or mixed curves; inactive means no such curve, though single readings can be large; an effect the other way counts as inactive or inconclusive.

For `C=CCOC(=O)COCCC(C)C`, the Potency result in assay [1], in assay [2], in assay [3], in [4], in assay [5] and in assay [6] was “inactive” each time. Moreover, the Potency entry in assay [7], in assay [8], in assay [9], in assay [10], in assay [11] and in assay [12] was “inactive” in each case. The Potency entry in assay [13], in [14], in assay [15], in [16] and in [17] was “inactive” each time.
On to `CCN(CC)C(=O)N1CCN(C)CC1`, for which the Potency result in assay [1], in assay [2], in [3], in assay [4], in assay [5] and in [6] was “inactive” in each case. Also, the Potency entry in [7], in [8], in assay [9], in assay [10], in [11] and in assay [12] was “inactive” in each case. Moreover, the Potency entry in assay [13], in assay [18], in assay [14], in assay [16] and in [17] was “inactive” throughout.
Take `O=c1[nH]c2cc(C(F)(F)F)c(N3CCOCC3)cc2n(CP(=O)(O)O)c1=O`: the Potency entry in assay [1], in [2], in assay [3], in assay [4], in [5] and in assay [6] was “inactive” throughout. For the same molecule, the Potency result in [7], in assay [8], in [9], in assay [10], in assay [11] and in assay [12] was “inactive” throughout. The Potency entry in [13], in assay [14], in assay [15], in [16] and in assay [17] was “inactive” each time.
`O=CNNC=O`: the Potency entry in [1], in assay [2], in assay [3], in assay [4], in [5] and in [6] was “inactive” each time. The Potency result in assay [7], in assay [8], in assay [9], in assay [10], in assay [11] and in assay [12] was “inactive” each time. Besides, the Potency entry in assay [13], in assay [19], in assay [15], in [16] and in assay [17] was “inactive” throughout.
Regarding `CN=C(N)NC(=O)Nc1c(C)cccc1C`, the Potency result in assay [1], in [2], in assay [3], in assay [4], in assay [5] and in assay [6] was “inactive” each time. In addition, the Potency result in assay [7], in assay [8], in [9], in assay [10], in assay [11] and in assay [12] was “inactive” throughout. For the same molecule, the Potency entry in assay [13], in [15], in assay [16] and in [17] was “inactive” in each case.
In the case of `CCCCC[C@H](O)/C=C/[C@H]1[C@H](O)CC(=O)[C@@H]1C/C=C\CCCC(=O)O`, the Potency result in assay [1], in assay [2], in [3], in assay [4], in assay [5] and in assay [6] was “inactive” in each case. The Potency entry in assay [7], in assay [8], in [9], in assay [10], in assay [11] and in assay [12] was “inactive” each time. Moreover, the Potency entry in assay [13], in assay [18], in assay [14], in assay [15] and in [17] was “inactive” throughout.
In the case of `CC(C)CC(O)CC(C)C`, the Potency entry in [1], in assay [2], in assay [3], in assay [4], in [5] and in [6] was “inactive” in each case. The Potency entry in assay [7], in [8], in assay [9], in [10], in [11] and in assay [12] was “inactive” throughout. Moreover, the Potency result in assay [13], in [14], in assay [16] and in assay [17] was “inactive” throughout.
For the molecule `COC(OC)OC`, the Potency entry in assay [1], in assay [2], in [3], in [4], in assay [5] and in [6] was “inactive” in each case. In addition, the Potency entry in [7], in assay [8], in assay [9], in assay [10], in assay [11] and in assay [12] was “inactive” throughout. The Potency entry in assay [13], in assay [14], in assay [15], in assay [16] and in [17] was “inactive” each time.
For the molecule `N[C@@H](Cc1cc(I)c(O)c(I)c1)C(=O)O`, the Potency result in [1], in [2], in assay [3], in assay [4], in assay [5] and in [6] was “inactive” throughout. Further, the Potency entry in assay [7], in assay [8], in assay [9], in assay [10], in assay [11] and in assay [12] was “inactive” each time. The Potency entry in assay [13], in assay [14], in [15], in assay [16] and in assay [17] was “inactive” throughout.
In the case of `CC(O)Cn1cnc2c1c(=O)n(C)c(=O)n2C` (stereo unspecified), the Potency result in [1], in assay [2], in assay [3], in assay [4], in [5] and in assay [6] was “inactive” in each case. Moreover, the Potency result in assay [7], in assay [8], in assay [9], in [10], in assay [11] and in [12] was “inactive” each time. In addition, the Potency result in assay [13], in [14], in assay [16] and in assay [17] was “inactive” each time.
Take `CC(C(=O)O)c1ccc(C(=O)c2cccs2)cc1` (stereo unspecified): the Potency entry in assay [1], in assay [2], in [3], in assay [4], in [5] and in assay [6] was “inactive” each time. Further, the Potency result in [7], in [8], in assay [9], in assay [10], in assay [11] and in assay [12] was “inactive” throughout. The Potency result in [13], in [18], in [16] and in [17] was “inactive” in each case. Moreover, the Potency in assay [14] was 29.8 µM (active).
As for `O=C1NC(=O)c2cccc3cccc1c23`, the Potency entry in [1], in assay [2], in [3], in assay [4], in assay [5] and in assay [6] was “inactive” in each case. For the same molecule, the Potency entry in assay [7], in assay [8], in assay [9], in assay [10], in assay [11] and in assay [12] was “inactive” in each case. Moreover, the Potency entry in assay [13], in assay [19], in [15], in [16] and in [17] was “inactive” throughout.
For the molecule `COc1ccc(C2C(=O)c3ccccc3C2=O)cc1`, the Potency entry in assay [1], in assay [2], in [3], in assay [4], in assay [5] and in [6] was “inactive” each time. In addition, the Potency entry in assay [7], in assay [8], in [9], in assay [10], in assay [11] and in assay [12] was “inactive” throughout. Also, the Potency entry in assay [13], in assay [18] and in assay [15] was “inactive” each time.
As for `CCNc1nc(N)nc(Cl)n1`, the Potency result in assay [1], in assay [2], in assay [3], in assay [4], in [5] and in assay [6] was “inactive” in each case. Further, the Potency result in assay [7], in assay [8], in [9], in assay [10], in [11] and in assay [12] was “inactive” each time. Besides, the Potency entry in [13], in assay [14], in assay [15] and in [16] was “inactive” throughout.
Regarding `CC(=O)N[C@@H](Cc1ccc(O)cc1)C(=O)O`, the Potency result in assay [1], in assay [2], in assay [3], in [4], in assay [5] and in assay [6] was “inactive” each time. For the same molecule, the Potency entry in assay [7], in assay [8], in assay [9], in assay [10], in [11] and in [12] was “inactive” throughout. Besides, the Potency entry in assay [13], in [18], in assay [14], in [15], in assay [16] and in [17] was “inactive” in each case.
Take `CC(=O)NCCO`: the Potency result in assay [1], in assay [2], in assay [3], in [4], in assay [5] and in assay [6] was “inactive” in each case. The Potency result in [7], in assay [8], in assay [9], in [10], in [11] and in assay [12] was “inactive” throughout. Besides, the Potency entry in assay [13], in [14], in [16] and in assay [17] was “inactive” each time.
